Growth data for eight molecules are collected here from PubChem BioAssay (NCI).

The panel holds about 83,000 compounds, 20% with a hit somewhere; the sample as a whole holds those more often.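 Values shown are percent growth following 48 h exposure of cells in 96-well plates to a single concentration of compound; below 10 was considered active.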 Values without a mark were called inactive. Active and inactive are the calls of the source.

Test systems include SK-MEL-2 melanoma; EKVX NSCLC; SN12C renal; UO-31 renal; TK-10 renal; ACHN renal; CAKI-1 renal; HL-60(TB) leukemia; CCRF-CEM leukemia; MOLT-4 leukemia; SR leukemia; RPMI-8226 leukemia; OVCAR-8 ovarian; OVCAR-5 ovarian; OVCAR-4 ovarian; SK-OV-3 ovarian; OVCAR-3 ovarian; HS 578T breast; IGROV1 ovarian.
What all share (experiment): NCI-60 one-dose screen, 48 h (100 = growth as untreated, 0 = no growth, -100 = all killed)
What all share (details): 10 µM unless noted

With `O=C(CC1(O)C(=O)Nc2ccccc21)c1ccc(C(=O)NCC2CCC3(CC2)OOC2(CCCCC2)OO3)cc1` (centres undefined), the growth was 70.7% in the assay with SK-MEL-2 melanoma; 58.3% with EKVX NSCLC; 74.4% with SN12C renal; -77.2% (active) in the assay on UO-31 renal; 104% in the assay on TK-10 renal; 60.1% in the assay on ACHN renal. The growth in the assay with CAKI-1 renal is 39.5%; in the assay with HL-60(TB) leukemia it was 31.7%; in the assay with CCRF-CEM leukemia it was 7.85% (active); with MOLT-4 leukemia it was 58.4%; with SR leukemia, 10.8%; in the assay with RPMI-8226 leukemia it was 48.1%. Besides, the growth was 45.3% in the assay on OVCAR-8 ovarian; 106% in the assay with OVCAR-5 ovarian; 71.9% in the assay on OVCAR-4 ovarian; 81.2% in the assay with SK-OV-3 ovarian; 74.1% in the assay with OVCAR-3 ovarian.

Consider `O=C(Nc1ccc([N+](=O)[O-])cc1)C(Cl)(Cl)Cl`, for which the growth in the assay with SK-MEL-2 melanoma is 102%; with EKVX NSCLC it was 89.4%; in the assay with SN12C renal, 95.3%; in the assay with UO-31 renal it was 87.3%; in the assay with TK-10 renal, 113%; in the assay with ACHN renal it was 86.9%. The growth in the assay with CAKI-1 renal is 83.3%; in the assay with HL-60(TB) leukemia, 108%; in the assay on CCRF-CEM leukemia it was 101%; in the assay on MOLT-4 leukemia, 107%; in the assay on SR leukemia, 94.1%; in the assay on RPMI-8226 leukemia it was 106%. For the same molecule, the growth in the assay on OVCAR-8 ovarian is 100%; in the assay on OVCAR-5 ovarian it was 95.6%; in the assay with OVCAR-4 ovarian, 103%; in the assay on SK-OV-3 ovarian, 115%; in the assay on OVCAR-3 ovarian, 117%; with HS 578T breast, 99.8%.

Take `CCn1cnc2c(Nc3cccc(Cl)c3)nc(N[C@@H]3CCCC[C@@H]3N)nc21`: the growth with SK-MEL-2 melanoma was -1.69% (active); in the assay on EKVX NSCLC, 11.8%; with SN12C renal, 6.96% (active); in the assay on UO-31 renal it was -13.3% (active); in the assay with TK-10 renal it was 13.5%; in the assay on ACHN renal it was 0.47% (active). Further, the growth was 25.1% in the assay on CAKI-1 renal; -51.6% (active) with HL-60(TB) leukemia; 2.54% (active) with CCRF-CEM leukemia; -10.9% (active) in the assay on MOLT-4 leukemia; -32.7% (active) in the assay with SR leukemia; -33.2% (active) in the assay on RPMI-8226 leukemia. In addition, the growth with OVCAR-5 ovarian is 3.37% (active); in the assay on OVCAR-4 ovarian, -7.56% (active); in the assay with SK-OV-3 ovarian it was 40.1%; with IGROV1 ovarian, 5.27% (active); in the assay on OVCAR-3 ovarian, 0.926% (active); with HS 578T breast it was 26.9%.

On to `Cn1cccc1C1CC(=O)N(CCC[Se]C#N)C1=O` (centres undefined), for which the growth in the assay on SK-MEL-2 melanoma is -35.2% (active); with EKVX NSCLC it was -65.3% (active); in the assay with SN12C renal, -3.67% (active); in the assay with UO-31 renal, -75.9% (active); with TK-10 renal, -69.5% (active); with ACHN renal it was -4.46% (active). The growth in the assay with CAKI-1 renal is -80.1% (active); in the assay on HL-60(TB) leukemia, -42.8% (active); in the assay on CCRF-CEM leukemia, 13.8%; in the assay on MOLT-4 leukemia, 3.58% (active); in the assay with SR leukemia, 21.2%; in the assay with RPMI-8226 leukemia it was 64.4%. Further, the growth is 20.4% with OVCAR-5 ovarian; 31.2% in the assay with OVCAR-4 ovarian; -15.7% (active) in the assay with SK-OV-3 ovarian; -44.1% (active) with IGROV1 ovarian; -45.5% (active) in the assay on OVCAR-3 ovarian; -8.66% (active) in the assay with HS 578T breast.

For `CC(=O)O[C@H](C[C@H](C(C)C)N(C)C(=O)[C@@H](NC(=O)[C@H]1CCCCN1C)C(C)C)c1nc(C(=O)N[C@@H](Cc2ccccc2)C[C@H](C)C(=O)O)c(CCOCc2ccccc2)s1`, the growth in the assay with SK-MEL-2 melanoma is 2.3% (active); in the assay with EKVX NSCLC it was 49%; in the assay on SN12C renal, 9.77% (active); in the assay with UO-31 renal, 31.8%; in the assay on TK-10 renal, 31.3%; in the assay on ACHN renal, 12.3%. The growth was 24.4% in the assay on CAKI-1 renal; -29.3% (active) in the assay with HL-60(TB) leukemia; 9.38% (active) with CCRF-CEM leukemia; 11% with MOLT-4 leukemia; 9.77% (active) in the assay with SR leukemia; 10.8% in the assay on OVCAR-8 ovarian. Besides, the growth in the assay with OVCAR-5 ovarian was 35.7%; in the assay with OVCAR-4 ovarian, 37%; in the assay on SK-OV-3 ovarian, 44.6%; in the assay on IGROV1 ovarian, 10.7%; in the assay with OVCAR-3 ovarian it was -6.07% (active); in the assay with HS 578T breast it was 11.4%.

As to `COc1ccc(/C(C)=C(\c2ccc(OCCN3CCOCC3)cc2)c2ccc(OC(=O)Cc3ccccc3)cc2)cc1`, the growth with SK-MEL-2 melanoma is 96.1%; with EKVX NSCLC it was 97.7%; with SN12C renal it was 107%; in the assay on UO-31 renal it was 97%; in the assay with TK-10 renal, 108%; in the assay on ACHN renal, 101%. Also, the growth is 97.5% in the assay with CAKI-1 renal; 118% with HL-60(TB) leukemia; 98.3% in the assay on CCRF-CEM leukemia; 104% in the assay on MOLT-4 leukemia; 112% with SR leukemia; 84.6% in the assay with RPMI-8226 leukemia. Besides, the growth was 100% with OVCAR-8 ovarian; 104% in the assay with OVCAR-5 ovarian; 106% in the assay with OVCAR-4 ovarian; 97.6% with SK-OV-3 ovarian; 113% in the assay with IGROV1 ovarian; 101% in the assay on OVCAR-3 ovarian. The growth in the assay on HS 578T breast is 110%.

As for `COC(=O)[C@@H](C)C[C@H](Cc1ccccc1)NC(=O)c1nc([C@@H](C[C@H](C(C)C)N(C)C(=O)[C@@H](NC(=O)[C@H]2C[C@H](O)CCN2C)C(C)C)OC(C)=O)sc1C(C)C`, the growth is 12.4% with SK-MEL-2 melanoma; 35.2% with EKVX NSCLC; 7.67% (active) in the assay on SN12C renal; 12.5% in the assay on UO-31 renal; 27.5% in the assay with TK-10 renal; 10.8% with ACHN renal. Further, the growth in the assay with CAKI-1 renal was 23.8%; with HL-60(TB) leukemia, -42.3% (active); in the assay on CCRF-CEM leukemia, 4.78% (active); in the assay with MOLT-4 leukemia it was 11%; in the assay with SR leukemia it was 3.04% (active); in the assay with RPMI-8226 leukemia, -4.65% (active). Moreover, the growth with OVCAR-8 ovarian was 10.6%; in the assay on OVCAR-5 ovarian it was 33.4%; in the assay on OVCAR-4 ovarian it was 35.6%; with SK-OV-3 ovarian it was 2.1% (active); in the assay on OVCAR-3 ovarian it was 2.66% (active); in the assay with HS 578T breast, 6.61% (active).

As for `COC(=O)[C@H](C[C@H](Cc1ccccc1)NC(=O)c1csc([C@@H](C[C@H](C(C)C)N(C)C(=O)[C@@H](NC(=O)[C@H]2CCCCN2C)C(C)C)OC(C)=O)n1)NC(=O)OCc1ccccc1`, the growth was 5.82% [8.5 µM] (active) in the assay on SK-MEL-2 melanoma; 54.7% [8.5 µM] in the assay with EKVX NSCLC; 9.35% [8.5 µM] (active) with SN12C renal; 32.3% [8.5 µM] in the assay on UO-31 renal; 44.2% [8.5 µM] in the assay with TK-10 renal; 13.5% [8.5 µM] with ACHN renal. Also, the growth with CAKI-1 renal is 34.9% [8.5 µM]; in the assay with HL-60(TB) leukemia, -30.3% [8.5 µM] (active); in the assay with CCRF-CEM leukemia, 6.6% [8.5 µM] (active); with MOLT-4 leukemia it was 16.1% [8.5 µM]; with SR leukemia it was -16.9% [8.5 µM] (active); in the assay on RPMI-8226 leukemia, -13.9% [8.5 µM] (active). In addition, the growth with OVCAR-5 ovarian was 26.1% [8.5 µM]; in the assay with OVCAR-4 ovarian it was 40.4% [8.5 µM]; in the assay on SK-OV-3 ovarian, 22.9% [8.5 µM]; in the assay with IGROV1 ovarian it was 13% [8.5 µM]; with OVCAR-3 ovarian, -12.2% [8.5 µM] (active); in the assay on HS 578T breast, 15.3% [8.5 µM].
